UHRF1 binding = blocks human UHRF1 binding to methylated DNA. inhibition, % at 4.4 µM. Q96T88. UHRF1 binding to methylated oligo, TR-FRET. 370,000 tested, 0.75% active. AID 687016; in the data active = inhibition above about 21%;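 also: UHRF1 SRA domain binding a hemimethylated CpG hairpin DNA probe; 0% = median of test compound wells and 100% = reference inhibitor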
PLC-gamma1 inh = blocks human PLC-gamma1 enzyme activity; 370,000 tested, 0.84% active; purified PLC-gamma1, fluorogenic substrate, fluorescence; inhibition, % at 12.2 µM; P19174; in the data active = inhibition above about 9.5%
Target sequence (P19174 whole entry, looked up): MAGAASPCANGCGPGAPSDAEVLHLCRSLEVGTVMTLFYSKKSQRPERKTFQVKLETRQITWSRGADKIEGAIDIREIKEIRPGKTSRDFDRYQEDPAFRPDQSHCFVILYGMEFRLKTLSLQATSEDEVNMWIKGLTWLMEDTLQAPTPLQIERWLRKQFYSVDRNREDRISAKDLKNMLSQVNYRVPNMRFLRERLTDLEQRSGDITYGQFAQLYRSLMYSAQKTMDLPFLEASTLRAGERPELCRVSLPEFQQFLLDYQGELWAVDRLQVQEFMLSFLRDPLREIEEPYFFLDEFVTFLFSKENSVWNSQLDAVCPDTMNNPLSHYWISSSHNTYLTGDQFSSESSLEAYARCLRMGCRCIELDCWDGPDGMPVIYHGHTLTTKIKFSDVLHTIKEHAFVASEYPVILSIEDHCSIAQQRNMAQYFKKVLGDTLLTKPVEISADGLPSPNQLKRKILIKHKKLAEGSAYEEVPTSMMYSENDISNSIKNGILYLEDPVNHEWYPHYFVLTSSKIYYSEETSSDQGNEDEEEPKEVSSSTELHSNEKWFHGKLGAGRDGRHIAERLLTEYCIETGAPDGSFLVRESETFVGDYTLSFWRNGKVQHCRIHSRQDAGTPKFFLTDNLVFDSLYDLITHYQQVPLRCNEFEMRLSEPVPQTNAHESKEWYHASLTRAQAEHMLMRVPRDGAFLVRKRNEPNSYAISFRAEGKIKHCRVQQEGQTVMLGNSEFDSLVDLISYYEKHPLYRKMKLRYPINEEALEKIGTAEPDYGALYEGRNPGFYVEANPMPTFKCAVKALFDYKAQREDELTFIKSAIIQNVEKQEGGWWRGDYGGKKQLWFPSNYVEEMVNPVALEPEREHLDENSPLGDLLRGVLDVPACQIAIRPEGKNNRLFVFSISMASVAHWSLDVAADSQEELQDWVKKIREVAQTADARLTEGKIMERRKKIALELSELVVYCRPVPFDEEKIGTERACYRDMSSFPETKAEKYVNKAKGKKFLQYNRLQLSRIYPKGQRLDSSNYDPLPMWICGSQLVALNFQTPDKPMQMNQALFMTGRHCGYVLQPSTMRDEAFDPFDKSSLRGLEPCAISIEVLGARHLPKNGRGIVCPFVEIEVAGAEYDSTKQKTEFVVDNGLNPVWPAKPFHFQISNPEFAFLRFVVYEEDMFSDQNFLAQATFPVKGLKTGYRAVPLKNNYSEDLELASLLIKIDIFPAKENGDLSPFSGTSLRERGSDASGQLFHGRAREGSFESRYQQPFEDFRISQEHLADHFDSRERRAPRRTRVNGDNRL
MBD2 DNA inh = blocks human MBD2 binding to methylated DNA. 370,000 tested, 0.31% active. TR-FRET, MBD2 binding to methylated oligonucleotide. Q9UBB5. inhibition, % at 4.4 µM; in the data active = inhibition above about 13%
PLC-beta3 inh = PLC-beta3 (human) inhibition, primary screen. Q01970. Purified PLC-beta3, fluorogenic substrate, fluorescence. inhibition, % at 12.2 µM. 370,000 tested, 0.18% active;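 also: 0% = median of compound wells on plate and 100% = full blocker control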
LEDGF integ inh = blocks HIV-1 LEDGF/p75-dependent DNA integration | TR-FRET IN-LEDGF/p75 DNA integration, Eu/Cy5 | inhibition, % at 3.7 µM | 370,000 tested, 0.64% active | AID 743269;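 active = inhibition above the screen-wide mean plus 3 SD, cut at about 13% in these data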;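 also: signal is the Cy5 over europium emission ratio at 671 and 618 nm; 0% = plate median of compound wells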
UHRF1 DNA bind = UHRF1 methyl-oligo binding inhibition as MBD2 counter-screen; AID 720530; UHRF1 binding to methylated oligonucleotide, TR-FRET; 1,000 tested, 25% active; inhibition, % at 4.4 µM; shares compounds with MBD2 DNA inh; in the data active = inhibition above about 21%;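 also: UHRF1 SRA domain binding a labeled hemimethylated CpG hairpin DNA; 0% = vehicle only and 100% = reference inhibitor with vehicle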
MBD2 DBD conf = MBD2-DBD methyl-DNA binding inhibition, TR-FRET confirmation; shares compounds with MBD2 DNA inh; TR-FRET MBD2-DBD binding to methylated oligonucleotide; inhibition, % at 4.4 µM; 1,000 tested, 26% active; in the data active = inhibition above about 14%
PLCgamma1 ctr = counter-screen for PLC-beta3 inhibitors: inhibitors of human PLC-gamma1 | 3,300 tested, 3.1% active | purified PLC-gamma1, fluorogenic substrate, fluorescence | shares compounds with PLC-gamma1 inh | inhibition, % at 12.3 µM; in the data active = inhibition above about 9.5%
PLCb3 confirm = confirmation of human PLC-beta3 inhibitors; shares compounds with PLC-gamma1 inh; purified PLC-beta3, fluorogenic substrate fluorescence; inhibition, % at 12.3 µM; 3,300 tested, 1% active
IN multimer act = HIV-1 integrase multimerization activation, counter-screen. AID 1053131. TR-FRET HIV-1 integrase multimerization, biochemical. activation, % at 7.7 µM. shares compounds with LEDGF integ inh. 2,000 tested, 17% active; in the data active = activation above about 8.9%
TR-FRET interf = optically interferes with TR-FRET readout in LEDGF counter-screen; 2,000 tested, under 10 active; inhibition, % at 7.7 µM; TR-FRET optical interference counterscreen, HIV-1 IN multimerization; AID 1053135; shares compounds with LEDGF integ inh;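 active = inhibition above the mean over all tested compounds plus 3 SD, which no compound reached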;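 also: 0% = integrase with antibodies and DMSO and 100% = antibodies without integrase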
IN-LEDGF confirm = LEDGF/p75-dependent HIV-1 integration inhibition, confirmation | TR-FRET LEDGF/p75-dependent HIV-1 integration, biochemical | inhibition, % at 3.7 µM | shares compounds with LEDGF integ inh | 2,000 tested, 36% active | AID 1053136; in the data active = inhibition above about 14%
Numbers without * were called inactive; i = inactive; . = no result shown. A selection: hits, their analogues and other compounds. The true share with any hit is near 2.3%. Rule as the data show it, unless noted: active = inhibition above about 11%; inactive = the rest.

SMILES	UHRF1 binding	PLC-gamma1 inh	MBD2 DNA inh	PLC-beta3 inh	LEDGF integ inh	UHRF1 DNA bind	MBD2 DBD conf	IN multimer act	TR-FRET interf	IN-LEDGF confirm	others
Cc1cc(C)n2c(Nc3ccc4c(c3)OCCO4)c(-c3ccc(C)o3)nc2n1	26*	-56	16*	-62	24*	2	2	2	-8	4
O=C(COC(=O)c1cncc(Br)c1)NCc1ccco1	44*	1	14*	-6	16*	26*	14*	7	-36	29*
COc1cc(NC(=O)c2ccccc2)c(OC)cc1Cl	0	-2	-1	-2	0	.	.	.	.	.
COc1cccc(C(c2c(C)[nH]n(-c3ccccc3)c2=O)c2c(C)[nH]n(-c3ccccc3)c2=O)c1OC	18	18*	17*	7	21*	2	1	3	-10	-2	PLCgamma1 ctr=-6;PLCb3 confirm=-4
N#C/C(=C\c1ccc(O)c(O)c1)C(=O)c1ccc(O)c(O)c1	64*	4	19*	-4	91*	67*	29*	20*	-101	90*
O=C1c2cccc(NCCCNCCO)c2C(=O)c2cccc(NCCCNCCO)c21	93*	0	105*	-7	16*	82*	102*	18*	-89	13*
O=c1ccc2cc(O)c(O)cc2o1	94*	i	71*	i	94*	5	4	7	-36	6
COc1ccc(CC(=O)Oc2ccc(C)cc2C)cc1	3	-1	0	-5	-2	.	.	.	.	.
CCCC#Cc1ccc(CC[C@H]2O[C@H]3CC[C@@H](CO)O[C@H]3C[C@H]2NC(=O)CN2CCOCC2)cc1	7	1	-3	1	7	.	.	.	.	.
O=C(NCCO)C1(C(=O)C2CC2)CC(c2ccccc2C(F)(F)F)=NO1 (configuration not stated)	-1	-1	3	-1	0	.	.	.	.	.
O=C1CCCC(O)=C1N=Nc1ccc(C(=O)O)cc1	54*	13*	15*	2	22*	56*	19*	37*	-188	32*	PLCgamma1 ctr=8;PLCb3 confirm=7
COc1cc(Br)c(C(=O)c2nccc3cc(OC)c(OC)cc23)cc1OC	25*	5	14*	-22	15*	37*	26*	3	-10	75*
NC1=NC(=O)/C(=C\c2ccco2)S1	68*	-3	24*	-42	62*	47*	24*	30*	-106	50*
COc1ccc(Br)cc1/C=c1\sc2nc(-c3ccco3)nn2c1=O	71*	-5	23*	-12	24*	22*	12	3	-14	15*
CN(CCC#N)C(=O)COC(=O)c1c2c(nc3ccccc13)/C(=C\c1ccco1)CC2	41*	-48	20*	-67	50*	35*	29*	21*	-104	70*
C=CCN1C(=O)C(CC(=O)Nc2ccc(C)cc2)SC1=Nc1c(C)n(C)n(-c2ccccc2)c1=O (configuration not stated)	0	-1	2	1	-3	.	.	.	.	.
O=C(c1ccoc1)N1CCN(c2cc(-c3ccco3)nc3cc(-c4ccco4)nn23)CC1	2	i	8	i	9	.	.	.	.	.
O=c1cc(Br)c(O)c(Br)cc1Br	39*	6	14*	-6	46*	14	-1	5	-24	21*
Fc1ccc(C2=Nc3cccc4cccc(c34)N2)cc1	-2	-3	2	-3	-3	.	.	.	.	.
O=Cc1cccc(OC(=O)/C=C/c2ccco2)c1	48*	-1	17*	-10	16*	48*	25*	11*	-40	36*
CC(C)CN1C(=O)[C@]2(CC(=O)N(C)C2c2ccccc2)c2cc(-n3cc(-c4ccccc4)nn3)ccc21 (some centres not stated)	-2	8	-4	4	7	.	.	.	.	.
CN(C)/C=C1\N=C(c2cccs2)OC1=O	-4	2	-1	-3	-2	.	.	.	.	.
O=C(COC(=O)c1cncc(Br)c1)NCc1ccc(F)cc1	6	1	-2	-10	-1	.	.	.	.	.
CCNc1nc(NC(C)C)nc(N(C#N)CC(=O)OC)n1	63*	3	32*	1	18*	7	4	-1	4	2
CCN(CC)CCCNC(=O)c1cc2c(-c3cccc(OC)c3)nn(C)c2s1	9	-136	-1	-207	-1	.	.	.	.	.
SMILES	UHRF1 binding	PLC-gamma1 inh	MBD2 DNA inh	PLC-beta3 inh	LEDGF integ inh	UHRF1 DNA bind	MBD2 DBD conf	IN multimer act	TR-FRET interf	IN-LEDGF confirm	others
O=C(c1ccc(Br)cc1)c1coc2ccc(O)cc12	-5	-1	-3	-8	4	.	.	.	.	.
CCOc1ccc(CCNC(=O)c2cc3sccc3n2CC)cc1OC	0	1	-3	0	-4	.	.	.	.	.
Cn1cccc1C(=O)N1CCN(S(=O)(=O)c2ccc(F)cc2)CC1	-2	2	2	3	-2	.	.	.	.	.
COC(=O)C1CN(C2CC2)CCS(=O)(=O)N1Cc1cn(Cc2ccc(C)cc2)nn1 (configuration not stated)	11	1	0	0	2	.	.	.	.	.
CCOc1cc(N2CCOCC2)c(OCC)cc1NC(C)C(=O)N1CCN(CC)CC1 (configuration not stated)	91*	7	51*	2	63*	1	-3	2	-10	10
Cc1cccc(C(=O)OCC(=O)NC(C)CCc2ccccc2)c1 (configuration not stated)	4	2	-3	-2	-4	.	.	.	.	.
CC(C)(CS(=O)(=O)[O-])NC(=O)CC[N+](C)(C)CCO	92*	-1	54*	1	39*	95*	85*	122*	i	38*
O=C1Cc2cccc(=O)c(O)c2C(=O)O1	28*	1	13*	-4	20*	28*	11	6	-31	26*
CCOc1ccccc1C1CC(=O)Nc2cc(C)c(C)cc21 (configuration not stated)	-1	-1	3	-5	1	.	.	.	.	.
